# Measured values published in PubChem BioAssay AID504847 (National Center for Advancing Translational Sciences (NCATS), 2011).
# Where “and” joins values, the source holds several entries; their conditions need not be identical. Identical values can stand only once. Out of some 400,000 compounds screened, about 3,700 (0.93%) were called active. Another 3% or so got no clear call; they are omitted. This excerpt belongs to a sample that is enriched for actives. Values without a mark were called inactive. Calls come from the whole dose curve; as a rule, active = well fitted inhibition curve with a large enough effect; inconclusive = small, poorly fitted or top-dose-only effect, or another doubt; inactive = no such curve, though single readings can be large or run the other way.
# Target: Vitamin D3 receptor (Homo sapiens) (UniProt P11473)
# Sequence (P11473 whole entry, looked up): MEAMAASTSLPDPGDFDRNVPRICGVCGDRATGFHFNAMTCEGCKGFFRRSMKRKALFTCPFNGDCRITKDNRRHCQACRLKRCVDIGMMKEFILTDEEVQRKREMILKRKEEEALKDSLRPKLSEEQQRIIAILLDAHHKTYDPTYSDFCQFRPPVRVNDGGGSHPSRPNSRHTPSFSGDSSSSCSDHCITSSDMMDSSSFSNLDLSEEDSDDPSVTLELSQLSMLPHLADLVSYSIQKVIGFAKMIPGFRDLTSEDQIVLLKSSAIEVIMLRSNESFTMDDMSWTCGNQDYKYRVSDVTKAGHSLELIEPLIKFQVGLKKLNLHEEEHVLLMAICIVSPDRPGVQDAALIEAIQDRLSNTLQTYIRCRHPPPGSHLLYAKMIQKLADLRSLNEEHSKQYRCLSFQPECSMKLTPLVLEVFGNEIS
# Test: Inhibitors of the vitamin D receptor (VDR): qHTS
# Conditions: VDR-SRC2-3 peptide fluorescence polarization, 2 h; max response, negative = inhibition: active compounds read low
# Excerpt: The vitamin D receptor (VDR) is a ligand-activated transcription factor and is partially responsible for the regulation of the endocrine system. This includes the transcriptional regulation of genes involved in the production of the parathyroid hormone (PTH) and the regulation of the blood calcium level. High levels of PHT can cause hypercalcemia in the case of primary and tertiary hyperparathyroidism. The VDR-mediated gene regulation, activated by its ligand 1,25-dihydroxyvitamin D3 (1,25-(OH)2D3), is governed by the recruitment of coactivators. Our hypothesis is that small molecules, with the ability to inhibit the interaction between VDR and certain coactivators, are able to selectively modulate VDR-mediated transcription. Our long term objective is the application these VDR-coactivator inhibitors to study the role of VDR-coactivator binding for specific VDR regulated genes. Ultimately, these molecules can be developed into new treatments for hypercalcemic hyperparathyroidism. No small molecule or non-peptide inhibitors are known for the VDR-coactivator interaction.
# In a collaboration between the University of Wisconsin, Milwaukee and the NIH Chemical Genomics Center (NCGC) a HTS-compatible enzymatic assay was developed. The assay uses fluorescence polarization as its read-out to measure the inhibition between VDR and coregulator peptide SRC2-3 exerted by small molecules. This assay was used to screen the NIH Molecular Libraries Small Molecule Repository (MLSMR).
# NIH Chemical Genomics Center [NCGC]
# NIH Molecular Libraries Probe Centers Network [MLPCN]
# Assay Submitter (PI): Alexander Arnold, University of Wilwaukee
# Both solutions are kept at 4 deg C and protected from light and dispensed using a Kalypsys dispenser. Then 23nl of compounds and controls are added with Kalypsys pintool. […] Plate is centrifuged at 1000 RPM for 15 seconds to remove any residual bubbles. The plate is then incubate at ambient room temperature for 2 hours.
# % is set by controls: 0 for no effect and ±100 for the full control effect; potency is the fitted concentration of half-maximal effect.
Structure (SMILES),"max response, negative = inhibition",Potency
COc1ccc2c3c1OC1CC(O)C=C[C@@]31CCN(C)C2 (stereo partly specified),-3.65%,
O=C(Nc1cccc(F)c1)N1CC[C@@]2(CCCN(C(=O)Oc3ccccc3)C2)C1,2.93%,
O=C(O)CCn1cc(C=C2C(=O)NC(=S)NC2=O)c(-c2cccc(Br)c2)n1,,25.1 µM (active)
C1CC[C@H]([C@@]23C[C@H](C[C@H]4CCCN[C@H]42)[C@@H]2CCCCN2C3)NC1,1.42%,
CC(=O)[O][Sn]([c]1ccccc1)([c]1ccccc1)[c]1ccccc1,,2.24 µM (active)
CN(C)C[C@H]1CCCC[C@]1(O)c1cccc(O)c1,1.62%,
CCOC(=O)c1ncn2c1[C@@H]1CCCN1C(=O)c1cc(OC)ccc1-2,-6.26%,
C[C@@]12CCC3C(CC[C@@H]4CC(O)CC[C@@]34C)C1CCC2O (stereo partly specified),-4.26%,
C[C@@H]1C[C@H]2CC[C@H](O2)[C@H](C)C(=O)O[C@@H](C)C[C@@H]2CC[C@@H](O2)[C@@H](C)C(=O)O[C@H](C)C[C@H]2CC[C@H](O2)[C@H](C)C(=O)O[C@@H](C)C[C@@H]2CC[C@@H](O2)[C@@H](C)C(=O)O1,8%,
CC(C)(c1ccc(OC[C@@H]2CO2)cc1)c1ccc(OC[C@H]2CO2)cc1,4.79%,
CCOC(=O)C(O)(c1ccc(NC(=O)c2ccco2)c(OC)c1)C(F)(F)F (stereo unspecified),9.73%,
C/C(=C\C=C/[C@@H](C)C(=O)O)[C@H]1CN[C@H](C(=O)O)[C@@H]1CC(=O)O,-9.05%,
C=CCN(CC=C)C(=O)Nc1ccc(OCC)cc1,-2.13%,
CCC1(c2ccccc2)C(=O)NC(=O)N(C)C1=O (stereo unspecified),3.76%,
Cc1nnc(NC(=O)c2cccn(Cc3cccc(F)c3)c2=O)s1,12.7%,
CCNC[C@H](O)c1cccc(O)c1,-1.81%,
COC(=O)C1=C(c2ccccc2)C[C@@H]2CC[C@H]1N2C(=O)NCc1ccco1,-7.95%,
COc1cc(Cn2c(N)c(C(=O)NCc3ccco3)c3nc4ccccc4nc32)cc(OC)c1OC,,79.4 µM (active)
N[C@H](Cc1o[nH]c(=O)c1Cl)C(=O)O,3.74%,
c1ccc2c(c1)[I+]c1ccccc1-2,-6.32%,
C=CCSSCC=C,,20 µM (active)
c1ccc(CCCCN2CCC(c3ccccc3)CC2)cc1,6.23% and 8.72%,
C[C@]12CC[C@H](O)C[C@@H]1CC[C@H]1[C@H]2CC[C@]2(C)C(=O)CC[C@@H]12,-9.44% and 0.624% and 3.94%,

Structure (SMILES),"max response, negative = inhibition",Potency
CN1C2CC3CC1C(O3)C2O (stereo unspecified),-5.48%,
Clc1ccc([C@@H]2C[C@H]3CC[C@@H]2N3)cn1,3.4%,
Cc1ccc2c(c1)=C/C(=C\c1c(O)[nH]c(=O)[nH]c1=O)C(=O)N=2,,89.1 µM (active)
COc1ccc2[nH]cc(CCNCc3ccc(Br)cc3)c2c1,5.83%,
COC1=C[C@]23CCCN2CCc2cc4c(cc2[C@@H]3[C@@H]1O)OCO4,-4.23%,
CC(=O)NBr,-2.36%,
Cc1cccc(Cn2cccc(C(=O)Nc3ccc4c(c3)OCCO4)c2=O)c1,10.5%,
C[C@@]12CC[C@H]3[C@@H](CC[C@]4(O)C[C@H](O)CC[C@@]34C=O)[C@]1(O)CC[C@@H]2C1=CC(=O)OC1,6.85%,
COc1ccc(CN2C(=O)NC(=O)/C(=C\c3ccc(OC)c(OC)c3OC)C2=O)cc1,,70.8 µM (active)
CC(=O)OC1C2CCC3C1(CC(O)[C@@]1(O)[C@@H](CC(O)C1(C)C)[C@]3(C)O)C[C@@]2(C)O (stereo partly specified),0.185%,
CCCCCCCCc1[se]c2ccccc2c1Br,0.449%,
COc1ccc2c3c1O[C@H]1C[C@@H](O)C=C[C@@]31CCN(C)C2,4.74% and -11.8%,
CN[C@@H]1C[C@H]2O[C@@](C)([C@@H]1OC)n1c3ccccc3c3c4c(c5c6ccccc6n2c5c31)C(=O)NC4,1.57% and -1.64%,
Cc1cccc([C@H](C)c2cnc[nH]2)c1C,7.28%,
CCN1C[C@@]2(COC)CC[C@H](OC)[C@]34[C@@H]1[C@]1(OCO[C@@]15C[C@@H](OC)C1C[C@H]3[C@H]5[C@@H]1OC)[C@H](O)[C@@H]24,1.56%,
O=c1[nH]c(O)c(C=Nc2cc(F)cc(F)c2)c(=O)[nH]1,-6.29%,
N#Cc1c(Cl)c(Cl)c(Cl)c(C#N)c1Cl,,0.794 µM (active)
COC(=O)N1C(c2ccccc2)C1c1ccccc1 (stereo unspecified),8.84%,
COC(=O)c1ccc2[se]c(CC3CCCCC3)c(I)c2c1,3.86%,
c1csc(CN2CCCC3(CCNCC3)C2)n1,-8.79%,
CO[C@H]1[C@@H](O)[C@@H](C)O[C@H](O[C@H]2[C@H](Oc3cccc4c(O)c5c(=O)oc6ccc(C)c7c(=O)oc(c34)c5c67)O[C@H](C)[C@H](O)[C@@H]2O)[C@@H]1O,14.9%,
Fc1ccc(C(OCCN2CCN(C/C=C\c3ccccc3)CC2)c2ccc(F)cc2)cc1,-15.8%,
O=C(O)c1cc[c]([Sb](=[O])([OH])[OH])cc1[N+](=O)[O-],-21.9%,
